Source: PubChem
Tau filament bind: qHTS Assay for Tau Filament Binding; 71,000 compounds, 2% hits; Microtubule-associated protein tau (Homo sapiens), P10636; recombinant tau filaments, thioflavin S fluorescence, 15 h; filaments grown with octadecylsulfate alongside compound; Potency, µM (doses to about 57.1 µM), for the others: at the top dose activity change, negative = inhibition;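 further: on the % scale 0 is the no-effect control and ±100 the full control effect; actives lower thioflavin S fluorescence by blocking filaments or displacing dye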
Target sequence (P10636 whole entry, looked up): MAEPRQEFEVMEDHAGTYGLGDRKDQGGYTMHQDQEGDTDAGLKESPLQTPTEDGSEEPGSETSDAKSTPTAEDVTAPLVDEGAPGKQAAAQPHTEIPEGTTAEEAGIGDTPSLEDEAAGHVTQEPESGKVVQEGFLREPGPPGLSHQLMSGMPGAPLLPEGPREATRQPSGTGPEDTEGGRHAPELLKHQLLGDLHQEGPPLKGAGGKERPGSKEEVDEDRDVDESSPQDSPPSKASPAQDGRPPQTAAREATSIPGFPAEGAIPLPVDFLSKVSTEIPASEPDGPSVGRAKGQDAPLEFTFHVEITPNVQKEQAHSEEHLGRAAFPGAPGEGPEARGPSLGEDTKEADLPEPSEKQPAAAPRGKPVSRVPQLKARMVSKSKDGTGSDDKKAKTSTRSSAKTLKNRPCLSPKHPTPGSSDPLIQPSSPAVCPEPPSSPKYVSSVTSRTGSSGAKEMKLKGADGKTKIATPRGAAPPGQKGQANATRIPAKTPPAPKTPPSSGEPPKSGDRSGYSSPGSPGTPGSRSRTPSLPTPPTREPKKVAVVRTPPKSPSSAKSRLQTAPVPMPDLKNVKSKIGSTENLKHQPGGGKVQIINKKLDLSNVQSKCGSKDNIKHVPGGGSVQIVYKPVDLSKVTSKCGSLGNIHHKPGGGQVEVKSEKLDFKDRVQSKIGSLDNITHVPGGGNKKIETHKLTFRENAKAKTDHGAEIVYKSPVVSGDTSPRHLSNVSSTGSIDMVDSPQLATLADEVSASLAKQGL
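Thioflavine S fluorescence (ex 450, em 510 nm) reports filaments formed from 1 uM human tau plus 30 uM ODS over 15 h at 37 C (10 mM HEPES pH 7.4, 100 mM NaCl, 5 mM DTT); compounds displacing dye or blocking filaments lower signal.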
ERK AVP block: qHTS Assay for Inhibitors of the ERK Signaling Pathway using a Homogeneous Screening Assay. HEK293-V1b, vasopressin-stimulated pERK AlphaScreen. 72,000 compounds, 0.99% hits. Potency, µM (doses to about 57.5 µM), inactives show at the highest dose activity, negative = inhibition, hits mostly inhibitors; further: on the % scale 0 is the no-effect control and ±100 the full control effect; nearly all actives have a fitted effect of over 55% in size
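Phosphorylated ERK1/2 detected via AlphaScreen bead proximity in lysates of V1b-expressing HEK293 cells given 25 nM vasopressin for 5 min after 30 min compound exposure (37 °C). AC50 from Hill equation; basal DMSO 0%, vasopressin 100%.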
CRE Fsk mod: Cell signaling CRE-BLA (Fsk stim) | CHO CRE-bla reporter (cAMP response element driving beta-lactamase), forskolin EC10, beta-lactamase ratio | Potency, µM (top dose mostly 38.2 µM), without a hit: top-dose activity change, negative = inhibition, most hits filed as activators | 71,000 compounds, 2.5% hits | AID 662, 2007; active means well fitted activation curve with a large enough effect in the signal ratio, with a control signal flat, not every such curve was filed as active; inconclusive means small, poorly fitted or top-dose-only effect, or effect the other way, or a change in a side signal; the % refers to the signal ratio; further: % of control where 0% means no effect
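CRE-bla CHO reporter cells treated with compound titration plus EC10 NKH 477 (water-soluble forskolin), incubated 3 h at 37 °C; CCF4 loading 2 h at room temperature, 460/530 nm emission ratio read, AC50 values derived for positive or negative modulators.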
TSHR ag: qHTS Assay for Agonists of the Thyroid Stimulating Hormone Receptor; Thyrotropin receptor (Homo sapiens), P16473; HEK293-CNG-TSHR cells (CNG channel as cAMP sensor), membrane potential dye, cAMP; Potency, µM (series often up to 57.1 µM), without a hit: top-dose activation, actives largely listed as activators; 73,000 compounds, 0.48% hits; AID 926, 2007; active means well fitted activation curve with a large enough effect in the main read-out, with a control signal flat, not every such curve was filed as active; inconclusive means small, poorly fitted or top-dose-only effect, or a change in a side signal; inactive means no such curve, though single readings can be large or run the other way; % of control where 0% means no effect;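 further: the control signal comes from parental cells without the receptor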
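HEK 293 cells stably expressing TSHR and a modified CNG channel, with CNG-only parental cells as counterscreen, were preloaded 60 min at room temperature with membrane potential dye containing 100 uM RO 20-1724. Compound exposure was 30 min, and depolarization was read as fluorescence at 590 nm.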
HEK293 cAMP ctrl: qHTS Assay for Agonists of the Thyroid Stimulating Hormone Receptor: Activators of Intracellular cAMP Concentrations in Parental HEK 293. parental HEK293 CNG cAMP sensor, membrane potential fluorescence. Potency, µM (titrated, usually from 57.1 µM), without a hit: at the top dose activation, hits mostly activators. 73,000 compounds, 2.5% hits; further: % of control where 0% means no effect; nearly all actives have a fitted effect of over 55% in size
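Counterscreen for endogenous-receptor signalling: CNG-channel HEK 293 cells report cAMP rise by membrane depolarization. After 60 min dye equilibration with 100 uM RO 20-1724, compounds incubated 30 min before bottom-read fluorescence at 590 nm.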
The depositor's hits bear a star; [ ] = another dose, or the depositor's remark. Most compounds without a hit are left out; they make up all but 7.4% or so of the library. Unless noted, the call rests on the fitted dose curve; in most records, active means well fitted curve in the direction sought with a large enough effect; inconclusive means small, poorly fitted or top-dose-only effect, or another doubt; inactive means no such curve, though single readings can be large; an effect the other way counts as inactive or inconclusive. Potency means the concentration at half of the fitted maximal effect.

What do the screens show for `Cc1ccc(-n2nc3c(c2NC(=O)c2ccc4c(c2)OCO4)CS(=O)C3)cc1` (configuration not stated)?
Tau filament bind: 38.2%; ERK AVP block: 21.7%; CRE Fsk mod: 4.6%; TSHR ag: 7.8%; HEK293 cAMP ctrl: 9.7%

Results for CCCn1c(C)nc2c(N(CCN(C)C)Cc3ccccc3)nc(C)nc21 ?
Tau filament bind: -19.5%; ERK AVP block: inconclusive; CRE Fsk mod: 12.6µM*; TSHR ag: inconclusive; HEK293 cAMP ctrl: inconclusive

How did Cc1cc(Nc2nc3ccccc3[nH]c2=O)n(-c2ccccc2)n1 do in these assays?
Tau filament bind: 5.0%; ERK AVP block: -17.4%; CRE Fsk mod: inconclusive; TSHR ag: inconclusive; HEK293 cAMP ctrl: inconclusive

What do the screens show for `Cn1c(CSc2nc3ccc(Br)cc3[nH]2)nc2ccccc21`?
Tau filament bind: 64.4%; ERK AVP block: 20µM*; CRE Fsk mod: inconclusive; TSHR ag: 11.4%; HEK293 cAMP ctrl: 11.7%

Results for O=C1C2C3C=CC(C3)C2C(=O)N1Cc1ccccc1 (configuration not stated) ?
Tau filament bind: 40.5%; ERK AVP block: -35.9%; CRE Fsk mod: 1µM*; TSHR ag: inconclusive; HEK293 cAMP ctrl: inconclusive

How did CC1CCN(CC(=O)N2c3ccccc3Sc3cc4ccccc4cc32)CC1 do in these assays?
Tau filament bind: -11.5%[11.4 µM]; ERK AVP block: -12.3%[11.5 µM]; CRE Fsk mod: -10.6%[7.6 µM]; HEK293 cAMP ctrl: 17.5%[11.4 µM]

How did CN(Cc1ccco1)c1nc(-c2ccoc2)nc2ccccc12 do in these assays?
Tau filament bind: -10.7%; ERK AVP block: -16.0%; CRE Fsk mod: inconclusive; TSHR ag: inconclusive; HEK293 cAMP ctrl: 15.8µM*

Results for CC(CO)(CO)N=Cc1cc(I)cc(I)c1O ?
Tau filament bind: inconclusive; ERK AVP block: 10.2%[11.5 µM]; CRE Fsk mod: 1.2%[7.6 µM]; TSHR ag: 3.3%[11.4 µM]; HEK293 cAMP ctrl: -7.1%[11.4 µM]

What do the screens show for `Cc1cc2cc(CNC(=O)c3cccs3)ccc2n1C`?
Tau filament bind: 25.1µM*; ERK AVP block: 13.1%; CRE Fsk mod: 3.1%; TSHR ag: 4.1%; HEK293 cAMP ctrl: -4.1%

How did CCC(CC)C(=O)NCc1ccc2c(c1)cc(C)n2C do in these assays?
Tau filament bind: -21.3%; ERK AVP block: 11.9%; CRE Fsk mod: -7.8%; TSHR ag: inconclusive; HEK293 cAMP ctrl: 6.31µM*

Results for COc1cccc(-n2c(SCC(=O)NCCC3=CCCCC3)nc3n[nH]c(C)c3c2=N)c1 ?
Tau filament bind: 1.5%; ERK AVP block: -1.3%; CRE Fsk mod: inconclusive; TSHR ag: 0.8%; HEK293 cAMP ctrl: -6.3%

What do the screens show for `O=C(c1cc(-c2ccco2)on1)N1CCN(c2ccccc2)CC1`?
Tau filament bind: -21.4%; ERK AVP block: -9.3%; CRE Fsk mod: -17.1%; TSHR ag: 15.9%; HEK293 cAMP ctrl: 22.7%

Results for COCCn1c(=O)c(CCc2ccccc2)nc2cnc(Oc3ccc(OC)cc3)nc21 ?
Tau filament bind: -5.1%; ERK AVP block: -4.1%; CRE Fsk mod: 0.1%; TSHR ag: inconclusive; HEK293 cAMP ctrl: inconclusive

How did Cc1ccc2nc3c(cc(C(N)=S)c(=N)n3CCCOC(C)C)c(=O)n2c1 do in these assays?
Tau filament bind: 329.4%; ERK AVP block: -11.2%; CRE Fsk mod: 10µM*; TSHR ag: -24.9%; HEK293 cAMP ctrl: -24.1%

How did [O-][N+](=Nc1ccccc1)c1ccccc1 do in these assays?
Tau filament bind: 5.6%; ERK AVP block: 14.1%; CRE Fsk mod: -9.7%; TSHR ag: -3.7%; HEK293 cAMP ctrl: -18.0%

How did O=c1ccn([C@H]2O[C@H](CO)[C@@H](O)[C@@H]2O)c(=O)[nH]1 do in these assays?
Tau filament bind: inconclusive; CRE Fsk mod: 15.9%; TSHR ag: 5.7%; HEK293 cAMP ctrl: -3.4%

What do the screens show for `Cc1ccc(NC(=O)c2cc(-c3cccc(O)c3)on2)cc1C`?
Tau filament bind: 167.9%; ERK AVP block: 31.6µM*; CRE Fsk mod: inconclusive; TSHR ag: 1.1%; HEK293 cAMP ctrl: 5.3%

Results for N#Cc1cc2c(=O)n3ccccc3nc2n(CCCn2ccnc2)c1=N ?
Tau filament bind: 33.0%; ERK AVP block: 2.4%; CRE Fsk mod: 10µM*; TSHR ag: -1.4%; HEK293 cAMP ctrl: -11.7%

How did CN1C[C@@H](O)[C@@H](O)[C@@H](O)[C@@H]1CO do in these assays?
Tau filament bind: -2.5%; CRE Fsk mod: -0.4%; TSHR ag: -2.6%; HEK293 cAMP ctrl: -5.0%

What do the screens show for `NC(=S)c1ccc[n+]([C@@H]2O[C@@H](COP(=O)([O-])OP(=O)(O)OC[C@@H]3O[C@@H](n4cnc5c(N)ncnc54)[C@@H](OP(=O)(O)O)[C@H]3O)[C@@H](O)[C@H]2O)c1`?
Tau filament bind: -2.6%; ERK AVP block: -4.4%; CRE Fsk mod: 3.0%; TSHR ag: inconclusive; HEK293 cAMP ctrl: inconclusive

Results for COc1ccc(CC(=O)NC(C)c2nnc(SCC(=O)Nc3nc(C)cs3)n2C)cc1 (configuration not stated) ?
Tau filament bind: -6.8%; ERK AVP block: -6.4%; CRE Fsk mod: -6.5%; TSHR ag: 9.2%; HEK293 cAMP ctrl: -1.7%

What do the screens show for `CCCCCc1cc(O)c2c(C)cc(=O)oc2c1`?
Tau filament bind: 40.0%[11.4 µM]; ERK AVP block: -4.0%; CRE Fsk mod: inconclusive; TSHR ag: inconclusive; HEK293 cAMP ctrl: 3.16µM*

Results for Cc1sc2ncnc(NCc3ccco3)c2c1C ?
Tau filament bind: -22.9%; ERK AVP block: inconclusive; CRE Fsk mod: inconclusive; TSHR ag: inconclusive; HEK293 cAMP ctrl: inconclusive

Results for O=C(O)c1cccc(N=Nc2c(S(=O)(=O)O)ccc3c2C(=O)c2ccccc2C3=O)c1O ?
Tau filament bind: 3.16µM*; ERK AVP block: -0.1%[11.5 µM]; CRE Fsk mod: -7.9%[7.6 µM]; TSHR ag: inconclusive; HEK293 cAMP ctrl: inconclusive

Results for Cc1csc(NC(=O)CSc2nc(C(C)C)nc3c2c(=O)n(C)c(=O)n3C)n1 ?
Tau filament bind: 32.6%; CRE Fsk mod: 2.51µM*; TSHR ag: 13.3%; HEK293 cAMP ctrl: 5.3%

What do the screens show for `NS(=O)(=O)c1ccc(N=Nc2cc3ccccc3c(C(=O)O)c2O)cc1`?
Tau filament bind: 1.26µM*; ERK AVP block: -25.6%[11.5 µM]; CRE Fsk mod: -5.2%[7.6 µM]; TSHR ag: -26.3%[11.4 µM]; HEK293 cAMP ctrl: -25.5%[11.4 µM]

How did CCOc1ccc(-c2cc(CCCC(=O)NCc3ccco3)no2)cc1 do in these assays?
Tau filament bind: 287.1%; ERK AVP block: -7.3%; CRE Fsk mod: 3.2%; HEK293 cAMP ctrl: 25.1%

How did CC(C)(C)c1cc2c(O)c(c1)Cc1cc(C(C)(C)C)cc(c1O)Cc1cc(C(C)(C)C)cc(c1O)Cc1cc(C(C)(C)C)cc(c1O)Cc1cc(C(C)(C)C)cc(c1O)Cc1cc(C(C)(C)C)cc(c1O)Cc1cc(C(C)(C)C)cc(c1O)Cc1cc(C(C)(C)C)cc(c1O)C2 do in these assays?
Tau filament bind: -0.1%[11.4 µM]; ERK AVP block: 13.5%[11.5 µM]; CRE Fsk mod: -5.4%[7.6 µM]; TSHR ag: 5.2%[11.4 µM]; HEK293 cAMP ctrl: 3.2%[11.4 µM]
